Results: PubChem BioAssay AID1465 (SRMLSC, 2008)
Among all 220,000 compounds or so, about 160 (0.073%) were called active. The list is a sample of the results. Results with a measured potency or affinity are listed apart. Values without a mark were called inactive.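 The calls were made as follows: active = fold induction of absorbance versus untreated yeast above a set limit, then at least 30% activation at any dose in follow-up; inconclusive = repeats straddling the limit, or above it without dose testing; inactive = fold induction below the set limit.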

assay: enhancers of respiration in Yfh1-depleted yeast, dose response, Friedreich's ataxia, plus single-dose screen (AID 1465); details: S. cerevisiae Yfh1-off respiration, WST-1 reduction, 72 h; at 50 µM; hits give high values

Row | Compound | fold induction
1 | CC(Oc1cccc2c1OC(C)(C)C2)C(=O)O (configuration not stated) | 1.05
2 | CC(C)c1nnc(SCC(=O)N2CCc3ccccc32)n1C | 0.98
3 | O=C1c2ccccc2NC(c2ccc(-c3ccc(Br)cc3)o2)N1O (configuration not stated) | 0.77
4 | O=C1c2ccccc2NC(c2ccc(-c3cccc([N+](=O)[O-])c3)o2)N1O (configuration not stated) | 0.9
5 | O=c1oc2ccccc2cc1C1=Nn2c(nnc2-c2cccnc2)SC1 | 1.06
6 | COc1ccc(Cn2c(O)c(C=Nc3ccc(OC)cc3)c3ccccc3c2=O)cc1 | 1.13
7 | O=C(N/N=C/c1c(O)n(-c2ccccc2Cl)c(=O)c2ccccc12)c1cccnc1 | 1.49
8 | COc1ccc(Cn2c(O)c(C=Nc3ccccc3)c3ccccc3c2=O)cc1 | 1.05
9 | Cc1c(/C=N/NC(=O)c2cccnc2)c2ccccc2n1Cc1ccccc1 | 1.01
10 | CC1CCC(NC(=S)NCCN(C)C)CC1 (configuration not stated) | 1
11 | O=C1C2CCCN2C(c2ccc(Br)cc2)N1c1ccc(F)cc1 (configuration not stated) | 0.86
12 | CCOC(=O)/C(C(N)=NCC(C)C)=C(/O)c1ccccc1 | 0.925
13 | O=C(CSc1nc(-c2ccc(F)cc2)cc(C(F)(F)F)n1)Nc1ccc2c(c1)OCO2 | 0.96
14 | O=C(OCCOc1ccccc1)c1n[nH]c2ccccc12 | 0.95
15 | COC(=O)[C@H](C)NC(=O)Nc1ccc(OC)cc1OC | 1.1
16 | Cc1noc(C)c1CSc1ccc(Br)cc1 | 0.89
17 | COc1ccc(C(=O)NCC(=O)N/N=C/C=C/c2ccccc2)cc1OC | 0.96
18 | CCCCCCN1C=CC(=C/C=C(\C#N)C(=O)OCC)C=C1 | 1.18
19 | CCOC(=O)/C(C#N)=C/C=C1\C=Cc2ccccc2N1CC | 1

Row | Compound | fold induction
20 | CCCCNC(=S)N1CCN(c2ccc(C(C)=O)cc2)CC1 | 0.96
21 | COc1cccc(NC(=O)NCCC2=CCCCC2)c1 | 0.86
22 | Cc1ccccc1C(=O)NNC(=O)C(C)N1C(=O)c2ccccc2C1=O (configuration not stated) | 1.01
23 | NC(=S)n1[nH]c(-c2ccc([N+](=O)[O-])cc2)c(N=Nc2cccc(Cl)c2)c1=O | 1.01
24 | NC(=S)n1[nH]c(-c2ccc([N+](=O)[O-])cc2)c(N=Nc2ccc(Cl)cc2)c1=O | 1.58
25 | Cc1ccc(-n2c(SCC(=O)Nc3cc(C)on3)nc3c(c2=O)SC(C)C3)cc1 (configuration not stated) | 1.05
26 | CC(C)C(c1nnnn1CCc1ccccc1)N1CCOCC1 (configuration not stated) | 1.03
27 | COc1cccc2c1C(=O)C=C(C)C2=O | 1.23
28 | CC(C)(C=O)C1=CC(=O)c2ccccc2C1=O | 1.3
29 | Cc1ccc(N2CCN(C(=O)c3cccc([N+](=O)[O-])c3)CC2)cc1Cl | 0.82
30 | O=C(CSc1ccccc1)Nc1ccc(C(=O)Nc2ccc(O)cc2)cc1 | 1.06
31 | O=C(Cn1cnc2cc([N+](=O)[O-])ccc2c1=O)Nc1ccc2c(c1)OCO2 | 0.88
32 | Cc1cccc(NC(=S)NNC(=O)COc2ccc(Cl)cc2Cl)c1 | 1.14
33 | COc1ccc(NC(=S)NNC(=O)COc2ccc(Cl)cc2Cl)cc1 | 0.84
34 | O=C(NCc1ccc(Cl)cc1)C1CCC(CNc2c(N3CCOCC3)c(=O)c2=O)CC1 (configuration not stated) | 1.07
35 | O=C(N/N=C/c1cc([N+](=O)[O-])ccc1O)c1cc(-c2ccccc2)nc2ccccc12 | 1.16
36 | COc1cc([N+](=O)[O-])cc(/C=N/NC(=O)c2cc(C)nc3ccccc23)c1O | 1.4
37 | Cc1ccccc1-c1nc(CN2CCSCC2)c(C)o1 | 1.04
